Values joined by “and” are separate entries in the source; they are usually repeats but may differ in a detail not shown here. Equal entries are not always repeated. Compounds without any hit were thinned out: in the full panel of roughly 83,000, 20% have a hit.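 Single-concentration screen, 48 h exposure, 96-well plates. Endpoint: percent growth. Below 10 = active.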 Active and inactive are the calls of the source.
system: MDA-MB-468 breast; assay: NCI-60 one-dose screen, 48 h (100 = growth as untreated, 0 = no growth, -100 = all killed); conditions: 10 µM unless noted

SMILES	growth
ClCC(Cl)C1CCC(Cl)C(Cl)C1 (stereo not given)	114% (inactive)
Cc1n[nH]c(=O)n(/N=C\c2c[nH]c3ccccc23)c1=O	106% (inactive)
COc1ccc(CC(C)=C(c2ccc(OCCN3CCCCCC3)cc2)c2ccc(OCCN3CCCCCC3)cc2)cc1	-81.2% (active)
CS(=O)(CCCCN=C=S)=NC(=O)c1c(F)c(F)c(F)c(F)c1F (stereo not given)	72.6% (inactive)
Cc1noc(C)c1-c1cc(O)cc(C(O)c2ccccc2)c1 (stereo not given)	24.9% (inactive)
COc1ccc(-c2nnc(SCC(=O)c3ccccc3)o2)cc1	91.5% (inactive)
O=C1/C(=C/c2cn(-c3ccccc3)nc2-c2ccccc2)SC(=S)N1CCc1ccccc1	103% (inactive)
CC(=O)O[C@H]1CC[C@@]2(C)[C@@H](CC[C@@H]3[C@@H]2CC[C@]2(C)C=C(C=O)C[C@@H]32)C1	111% (inactive)
CC(=S)Nc1ccccc1	103% (inactive)
COc1ccc(-c2nnc(N3CCN(C(=O)CN4CCN(c5ccc(Cl)cc5)CC4)CC3)nc2-c2ccc(OC)cc2)cc1	74% (inactive)
CCCCN(CCCC)CC(C)(C)C(O)c1ccc(OC)c2ccccc12 (stereo not given)	41.8% (inactive)
Cc1ccc(-c2cc(-c3cccnc3)[nH]c(=O)c2C#N)cc1	106% (inactive)
COC(=O)c1ccc(NC(=O)c2ccc(-c3cccc([N+](=O)[O-])c3)o2)cc1	96.5% (inactive)
CCCCOc1cc(C(=O)NCCN(CC)CC)c2ccccc2n1	81.3% (inactive) and 94.3% (inactive)
COc1ccc(-c2nc3ncccn3c2-c2nnc(-c3ccc(F)cc3)o2)cc1	100% (inactive)
